# “And” between values parts separate entries of the source, which are not always exact repeats. Identical values can stand only once. More than one record can exist for a structure, and the calls need not agree. The source made the active and inactive calls. Unless noted, no stated cut-off is given here; in the data, active means inhibition above about 80%; inactive means the rest.
# Experiments:
# [1] = LFS_MB_P medulloblastoma growth inhibition, cell-based, chromothripsis tumors, cisplatin or BGB combos (AID 1671449); conditions: LFS_MB_P medulloblastoma cells;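 further: cells exposed for 96 hours; 0% = vehicle DMSO and 100% = killing by high DMSO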
# [2] = HDN33 neuroblastoma growth inhibition, cell-based, chromothripsis tumors, cisplatin or BGB combos (AID 1671450); conditions: HDN33 neuroblastoma cells, stronger effect = higher value;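 further: cells exposed to compound for four days; 0% = vehicle DMSO and 100% = cell killing by high DMSO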
# [3] = ICB984 medulloblastoma cell growth inhibition, synergistic combos for chromothripsis tumors, cisplatin or BGB combos (AID 1671451; call rule not given here;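 further: cells exposed for 96 hours before readout; 0% = vehicle DMSO and 100% = killing by high DMSO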); conditions: ICB984 medulloblastoma cells, drug combinations, stronger effect = higher value
# [4] = LFS_MB_1R medulloblastoma cell growth inhibition, synergistic combos for chromothripsis tumors, cisplatin or BGB combos (AID 1671452); conditions: LFS_MB_1R medulloblastoma cells, stronger effect = higher value;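 further: cells exposed for 96 hours before readout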
# [5] = HTB85 osteosarcoma cell growth inhibition, synergistic combos for chromothripsis tumors, BGB or cisplatin IC20 combos (AID 1671453); conditions: HTB85 osteosarcoma cells, drug combinations, stronger effect = higher value;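 further: cells exposed for 96 hours before readout; 0% = vehicle DMSO and 100% = high DMSO killing control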
# [6] = CRL2098 osteosarcoma cell growth inhibition, synergistic combos for chromothripsis tumors, BGB or cisplatin IC20 combos (AID 1671454); conditions: CRL2098 osteosarcoma cells, drug combinations, stronger effect = higher value;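 further: cells exposed for 96 h before readout; 0% = vehicle DMSO and 100% = killing by high DMSO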
# [7] = HD-MB03 medulloblastoma cell growth inhibition, synergistic combos for chromothripsis tumors, BGB or cisplatin IC20 combos (AID 1671455; in the data active means inhibition above about 83%;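 further: 0% = vehicle DMSO and 100% = high DMSO as cytotoxic control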); conditions: HD-MB03 medulloblastoma cells, stronger effect = higher value
# [8] = UWB1.289 ovarian carcinoma cell growth inhibition, synergistic combos for chromothripsis tumors, BGB or cisplatin combos (AID 1671456); conditions: UWB1.289 ovarian carcinoma cells, stronger effect = higher value;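 further: cells exposed to compound for four days; 0% = vehicle DMSO and 100% = killing by high DMSO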
# [9] = LFS_MB_2R medulloblastoma cell growth inhibition, synergistic combos for chromothripsis tumors, cisplatin combos (AID 1671457); conditions: LFS_MB_2R medulloblastoma cells, stronger effect = higher value;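 further: cells exposed to compound for four days before readout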
# [10] = MDA-MB-436 breast carcinoma cell growth inhibition, synergistic combos for chromothripsis tumors, BGB or cisplatin combos (AID 1671458; call rule not given here;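 further: cells exposed for 96 hours; 0% = vehicle DMSO and 100% = killing by high DMSO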); conditions: MDA-MB-436 breast carcinoma growth inhibition, drug combinations, stronger effect = higher value
# [11] = UWB1.289_BRCA1 ovarian cancer growth, cell-based, BGB or cisplatin combinations (AID 1671459); conditions: UWB1.289 BRCA1 ovarian carcinoma, drug combinations, stronger effect = higher value
# [12] = human astrocyte viability loss, single and combined drugs, cytotoxicity control for chromothriptic childhood tumor combination screen, cell-based, BGB or cisplatin IC20 combos (AID 1671460); conditions: Human astrocytes, drug combinations, stronger effect = higher value;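 further: cells exposed to compounds for 96 hours before viability readout; 0% = vehicle and 100% = killing control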
# [13] = growth inhibition of BT084 medulloblastoma cells, cell-based, ICGC_MB145, cisplatin and BGB IC40 combos (AID 1671461); conditions: drug combinations, stronger effect = higher value;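 further: cells exposed to drugs for 96 hours; 0% = vehicle DMSO and 100% = high DMSO full killing control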
# [14] = growth inhibition of RCMB18 medulloblastoma cells, cell-based, cisplatin and BGB IC40 combos (AID 1671462); conditions: stronger effect = higher value;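 further: cells exposed to compound for four days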
# [15] = growth inhibition of CRL1545 osteosarcoma cells, cell-based, cisplatin and BGB IC20 combos (AID 1671464); conditions: stronger effect = higher value;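 further: cells exposed to compound for 96 hours before readout; 0% = vehicle DMSO and 100% = high DMSO killing control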
# [16] = measured here: combination with BGB IC40, at 0.05 µM
# [17] = measured here: with BGB IC20 combination, at 0.5 µM
# [18] = measured here: with cisplatin IC20 combination, at 0.5 µM
# [19] = measured here: combination with cisplatin, at 0.5 µM
# [20] = measured here: combination with cisplatin, at 5 µM
smiles,measurement,setting,value
O=c1[nH]c(=O)n(C2CC(O)C(CO)O2)cc1F (stereo not drawn),inhibition,"[1]; at 0.5 µM, stronger effect = higher value",-20.6% (inactive) and -34.4% (inactive)
same,inhibition,"[1]; measured here: combination with BGB IC20, at 0.005 µM",-20.3% and -26.1%
same,inhibition,"[1]; measured here: combination with BGB IC40, at 0.005 µM",-43.8% and -18.6%
same,inhibition,[1]; [16],-14.2% and -19.6%
same,inhibition,"[1]; measured here: combination with cisplatin, at 0.5 µM, stronger effect = higher value",-24.9% and -48.9%
same,inhibition,"[1]; measured here: combination with cisplatin, at 5 µM, stronger effect = higher value",-34.2% and -34.5%
same,inhibition,"[2]; BGB combo, at 5 µM",90.8% and 95.2%
same,inhibition,[2]; at 0.5 µM,75% (inactive) and 78.5% (inactive)
same,inhibition,"[2]; cisplatin combo, at 5 µM",63% and 78%
same,inhibition,[2]; [17],72.2% and 74.3%
same,inhibition,[2]; [18],71.3% and 78.7%
same,inhibition,"[2]; single agent, at 5 µM",78.6% and 88.5%
same,inhibition,"[3]; BGB IC20 combo, at 0.005 µM",-21.6% and 13.5%
same,inhibition,"[3]; BGB IC40 combo, at 0.005 µM",-12.3% and -34.3%
same,inhibition,"[3]; BGB IC40 combo, at 0.05 µM",-9.05% and -30.1%
same,inhibition,[3]; at 0.5 µM,-17.5% (inactive) and -17.1% (inactive)
same,inhibition,"[3]; cisplatin combo, at 0.05 µM",-9.05% and -34.7%
same,inhibition,"[3]; cisplatin combo, at 0.5 µM",-15.5% and -22.4%
same,inhibition,"[3]; cisplatin combo, at 5 µM",-14.7% and -40.3%
same,inhibition,"[3]; measured here: 5 uM single agent, at 5 µM",-2.45% and 14.3%
same,inhibition,[4]; at 0.5 µM,-19.6% (inactive) and -23.9% (inactive)
same,inhibition,[4]; [16],8.22% and -31%
same,inhibition,[4]; [19],23.3% and -25.8%
same,inhibition,[4]; [20],-7.39% and -26.1%
same,inhibition,[5]; at 0.5 µM,-24.9% (inactive) and 12.1% (inactive)
same,inhibition,"[5]; measured here: with BGB IC20, at 0.5 µM",-52.4% and -21.4%
same,inhibition,"[5]; measured here: with BGB IC20, at 5 µM",5.67% and -8.07%
same,inhibition,"[5]; measured here: with cisplatin IC20, at 0.5 µM",-22.6% and 15.4%
same,inhibition,"[5]; measured here: with cisplatin IC20, at 5 µM",14% and 12.8%
same,inhibition,"[5]; single agent, at 5 µM",12% and 38.7%
same,inhibition,[6]; at 0.5 µM,-50.2% (inactive) and -54% (inactive)
same,inhibition,"[6]; measured here: combination with BGB at IC20, at 0.5 µM",-11.9% and -25.4%
same,inhibition,"[6]; measured here: combination with cisplatin at IC20, at 0.5 µM",-87.1% and -79.9%
same,inhibition,[7]; at 0.5 µM,75.2% (inactive) and 82.3% (active)
same,inhibition,"[7]; measured here: combo with BGB at IC20, at 0.5 µM",72.8% and 77.8%
same,inhibition,"[7]; measured here: combo with cisplatin at IC20, at 0.5 µM",79.4% and 87.9%
same,inhibition,[8]; at 0.5 µM,11% (inactive) and 22.1% (inactive)
same,inhibition,"[8]; measured here: inhibition with BGB combination, at 0.05 µM",-37.3% and -7.93%
same,inhibition,"[8]; measured here: inhibition with cisplatin combination, at 0.05 µM",-10.2% and -15.2%
same,inhibition,[9]; at 0.5 µM,-6.08% (inactive) and -22.6% (inactive)
same,inhibition,[9]; [19],-26% and -30.3%
same,inhibition,[9]; [20],-20.5% and -22.8%
same,inhibition,[10]; at 0.5 µM,39.9% (inactive) and 54.5% (inactive)
same,inhibition,"[10]; measured here: BGB combination, at 0.5 µM",12.4% and 36%
same,inhibition,"[10]; measured here: BGB combination, at 5 µM",22.9% and 47.8%
same,inhibition,"[10]; measured here: cisplatin combination, at 0.5 µM",44% and 56.3%
same,inhibition,"[10]; measured here: cisplatin combination, at 5 µM",73% and 86.7%
same,inhibition,"[11]; BGB combination, concentration series, at 5 µM",17.5% and 50.3%
same,inhibition,[11]; at 0.5 µM,15.2% (inactive) and 29.3% (inactive)
same,inhibition,"[11]; cisplatin combination, concentration series, at 5 µM",55.7% and 77.6%
same,inhibition,[12]; at 0.5 µM,17.4% (inactive) and 30.8% (inactive)
same,inhibition,"[12]; measured here: combo with BGB IC20, at 0.5 µM",14.4% and 24.7%
same,inhibition,"[12]; measured here: combo with cisplatin IC20, at 0.5 µM",5.72% and 15.6%
same,inhibition,[13]; at 0.5 µM,-20.4% (inactive) and -2.18% (inactive)
same,inhibition,"[13]; cisplatin combination, at 0.5 µM",-4.33% and -24.2%
same,inhibition,"[13]; cisplatin combination, at 5 µM",-24.6% and 6.37%
same,inhibition,"[13]; measured here: BGB IC40 combination 0.05 uM, at 0.05 µM",-0.925% and 1.52%
same,inhibition,"[13]; single agent, at 5 µM",-4.53% and -3.71%
same,inhibition,[14]; at 0.5 µM,-3.13% (inactive) and -17.8% (inactive)
same,inhibition,"[14]; cisplatin combo, at 5 µM",11.8% and 9.06%
same,inhibition,"[14]; measured here: BGB IC40 combination, at 0.05 µM",-3.94% and -12.9%
same,inhibition,[14]; [19],1.15% and 0.687%
same,inhibition,"[14]; single agent, at 5 µM",-14.6% and -9.12%
same,inhibition,[15]; at 0.5 µM,30.4% (inactive) and 66.8% (inactive)
same,inhibition,[15]; [17],10.3% and 56.4%
same,inhibition,[15]; [18],40.5% and 71.6%
same,inhibition,"[15]; single agent, at 0.05 µM",7.06% and 11.7%
same,inhibition,"[15]; single agent, at 5 µM",91.4% and 96.1%

# From PubChem BioAssay
